In PubChem BioAssay (NCI) one finds growth data, which are given here for eight compounds.

Some test systems named below: SR leukemia; RPMI-8226 leukemia; OVCAR-8 ovarian; OVCAR-5 ovarian; OVCAR-4 ovarian; SK-OV-3 ovarian; IGROV1 ovarian; HS 578T breast; NCI/ADR-RES ovarian; T-47D breast; BT-549 breast; MDA-MB-435 melanoma; SW-620 colon; MCF7 breast; HCT-116 colon; HCC-2998 colon; KM12 colon.
Common to all, as to assay: NCI-60 one-dose screen, 48 h (100 = growth as untreated, 0 = no growth, -100 = all killed)
Holding throughout (details): 10 µM unless noted

The panel holds about 83,000 compounds, 20% with a hit somewhere; the sample as a whole holds those more often.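 Method: cells in 96-well plates; compound added at one concentration; 48 h incubation; percent growth measured; values under 10 scored active.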 A number with no mark means an inactive call. Active and inactive are the calls of the source.

Regarding `C/C(=N\O)[C@H]1C[C@]23CC[C@]4(C)[C@H](CC[C@@H]5[C@@]6(C)CC/C(=N/O)C(C)(C)[C@@H]6CC[C@]54C)[C@H]2[C@H](C)C1(C)OC3`, the growth with SR leukemia is 98.7%; in the assay on RPMI-8226 leukemia it was 124%; in the assay on OVCAR-8 ovarian it was 106%; in the assay with OVCAR-5 ovarian it was 105%; in the assay with OVCAR-4 ovarian, 82.8%; with SK-OV-3 ovarian it was 122%. The growth in the assay with IGROV1 ovarian was 86.2%; with HS 578T breast, 104%; with NCI/ADR-RES ovarian, 113%; with T-47D breast it was 108%; with BT-549 breast, 107%; in the assay with MDA-MB-435 melanoma it was 97.2%. The growth in the assay on SW-620 colon is 99.9%; with MCF7 breast it was 93.3%; in the assay on HCT-116 colon, 97.2%; in the assay with HCC-2998 colon it was 115%; in the assay on KM12 colon it was 102%.

For `Nc1nc(-c2cccc([N+](=O)[O-])c2)c(N=Nc2ccc(Br)cc2)s1`, the growth in the assay on SR leukemia is 50.7%; with RPMI-8226 leukemia, 15%; in the assay with OVCAR-8 ovarian it was -28.7% (active); in the assay on OVCAR-5 ovarian it was -12.1% (active); in the assay on OVCAR-4 ovarian, -33.2% (active); in the assay on SK-OV-3 ovarian it was -83.7% (active). Further, the growth was -13.3% (active) in the assay on IGROV1 ovarian; 0.349% (active) in the assay on HS 578T breast; -21.7% (active) in the assay with NCI/ADR-RES ovarian; -26.9% (active) in the assay with T-47D breast; -29.6% (active) with BT-549 breast; 0.572% (active) with MDA-MB-435 melanoma. The growth with SW-620 colon was -34.5% (active); in the assay with MCF7 breast it was 7.63% (active); in the assay with HCT-116 colon, -76.6% (active); in the assay with HCC-2998 colon, -31.6% (active); in the assay on KM12 colon it was 15.4%.

In the case of `O=C(Nc1nc2ccc([N+](=O)[O-])cc2s1)Nc1ccccc1Br`, the growth in the assay with SR leukemia was 23.2%; in the assay with RPMI-8226 leukemia it was 6.15% (active); with OVCAR-8 ovarian, 51.4%; in the assay with OVCAR-5 ovarian it was 84.4%; in the assay with OVCAR-4 ovarian it was 12.2%; in the assay with SK-OV-3 ovarian, 63.6%. For the same compound, the growth is 47.3% in the assay with IGROV1 ovarian; 47.1% in the assay on HS 578T breast; 52.1% with NCI/ADR-RES ovarian; 33.8% in the assay with T-47D breast; 71.7% with BT-549 breast; 38.2% in the assay with MDA-MB-435 melanoma. In addition, the growth in the assay with SW-620 colon was 39.2%; with MCF7 breast it was 24.8%; in the assay on HCT-116 colon, 18.1%; with HCC-2998 colon it was 37.8%; in the assay with KM12 colon, 15.1%.

In the case of `CN1CCN(Cc2ccc(NC(=O)c3cncc(C#Cc4cnc5ccc(NCCCO)nn45)c3)cc2C(F)(F)F)CC1`, the growth in the assay on SR leukemia is -15.6% (active); with RPMI-8226 leukemia, -36.9% (active); in the assay on OVCAR-8 ovarian it was -8.06% (active); in the assay with OVCAR-5 ovarian, 4.78% (active); in the assay with OVCAR-4 ovarian, -19.9% (active); in the assay with SK-OV-3 ovarian it was -47.5% (active). The growth in the assay with IGROV1 ovarian was 9.68% (active); in the assay on HS 578T breast, -26.5% (active); in the assay with NCI/ADR-RES ovarian, 74.1%; with T-47D breast it was 1.95% (active); in the assay with BT-549 breast, -81.5% (active); in the assay on MDA-MB-435 melanoma, -39.8% (active). For the same compound, the growth with SW-620 colon is -34.6% (active); in the assay on MCF7 breast, -34.5% (active); with HCT-116 colon, -83.6% (active); with HCC-2998 colon, -9.99% (active); with KM12 colon, -12.1% (active).

For the compound `CCCn1cnc2c(c1=N)C(c1ccc(OC)cc1)c1sc3c(C)cccc3c1O2` (stereo unspecified), the growth in the assay with SR leukemia is 27%; in the assay on RPMI-8226 leukemia it was -3.63% (active); in the assay on OVCAR-8 ovarian it was 23.9%; in the assay on OVCAR-5 ovarian, 32.4%; with OVCAR-4 ovarian, 75.3%; in the assay with SK-OV-3 ovarian, 49%. The growth in the assay with IGROV1 ovarian was 18.4%; in the assay with HS 578T breast it was 10.5%; in the assay with NCI/ADR-RES ovarian, 7.35% (active); with T-47D breast, 40.6%; in the assay with BT-549 breast, 12.2%; with MDA-MB-435 melanoma, -33.4% (active). The growth in the assay on SW-620 colon was 25.7%; in the assay on MCF7 breast, 20.4%; with HCT-116 colon, 6.27% (active); in the assay on HCC-2998 colon, 15%; with KM12 colon, 11.7%.

For `N#C/C(=C\c1ccc(-c2ccc(Cl)cc2Cl)o1)c1ccc(F)cc1`, the growth is 90.5% with SR leukemia; 85% in the assay on RPMI-8226 leukemia; 93.8% with OVCAR-8 ovarian; 92.2% in the assay on OVCAR-5 ovarian; 80.4% with OVCAR-4 ovarian; 81.9% in the assay on SK-OV-3 ovarian. The growth in the assay with IGROV1 ovarian is 86.5%; in the assay on HS 578T breast, 89.9%; in the assay with NCI/ADR-RES ovarian, 93.7%; with T-47D breast it was 78.8%; in the assay on BT-549 breast it was 112%; in the assay on MDA-MB-435 melanoma it was 93.7%. In addition, the growth in the assay on SW-620 colon is 93.5%; with MCF7 breast, 66.9%; with HCT-116 colon, 88.1%; with HCC-2998 colon it was 105%; with KM12 colon it was 94.2%.

For the compound `Cc1cccc(/C=C/C(=O)Nc2ncc(Cc3cccc(C)c3)s2)c1`, the growth was 6.46% (active) in the assay on SR leukemia; 19.1% in the assay with RPMI-8226 leukemia; 24.3% in the assay with OVCAR-8 ovarian; 40.6% in the assay with OVCAR-5 ovarian; 45.6% in the assay with OVCAR-4 ovarian; 30% in the assay on SK-OV-3 ovarian. In addition, the growth was 32.5% in the assay with IGROV1 ovarian; 14.2% with HS 578T breast; 18.3% in the assay with NCI/ADR-RES ovarian; 32.7% in the assay on T-47D breast; 66.6% with BT-549 breast; -70.2% (active) in the assay on MDA-MB-435 melanoma. Also, the growth with SW-620 colon was 16.8%; in the assay with MCF7 breast it was 15.1%; in the assay on HCT-116 colon it was 23.1%; in the assay with HCC-2998 colon it was 34.8%; in the assay with KM12 colon, 6.43% (active).

As to `COc1ccc(NCc2cn(-c3ccc(C(=O)O)cc3)nc2-c2cc(C(F)(F)F)cc(C(F)(F)F)c2)cc1`, the growth in the assay with SR leukemia was 112%; in the assay on RPMI-8226 leukemia it was 67.2%; in the assay on OVCAR-8 ovarian, 109%; in the assay with OVCAR-5 ovarian, 104%; with OVCAR-4 ovarian it was 100%; with SK-OV-3 ovarian it was 99.6%. Moreover, the growth with IGROV1 ovarian was 108%; in the assay with HS 578T breast, 81.5%; with NCI/ADR-RES ovarian it was 96.8%; with T-47D breast, 76.6%; with BT-549 breast, 110%; in the assay on MDA-MB-435 melanoma, 101%. In addition, the growth with SW-620 colon was 102%; with MCF7 breast it was 90.9%; in the assay on HCT-116 colon it was 95.2%; in the assay on HCC-2998 colon, 104%; with KM12 colon it was 99.8%.
